Compound in the experiment: Nc1ncnc2c1ncn2[C@@H]1O[C@H](COP(=O)(O)OP(=O)(O)NP(=O)(O)O)[C@@H](O)[C@H]1O [adenylyl imidodiphosphate]
As to the kind of experiment: NP40-soluble protein abundance relative to vehicle (solubility fold change) (ratio); higher = more soluble protein in presence of AMP-PNP. Put shortly: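 Jurkat crude lysate prepared with a Dounce homogeniser was treated at eight concentrations spanning 0.1 to 10 mM, 10 min at room temperature then 3 min at 37 °C. Solubilisation with 0.8% NP40 and benzonase and ultracentrifugation preceded TMT labelling of the supernatant for LC-MS/MS. Fold change against the detergent-processed vehicle was determined per replicate from vsn-normalised intensities, across three independent experiments.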

± gives the standard deviation of the averaged measurements. Of roughly 6,200 targets only a part is listed; those with the largest changes were picked by preference.

Sequence of UniProt Q6PI48 (Q6PI48 whole entry): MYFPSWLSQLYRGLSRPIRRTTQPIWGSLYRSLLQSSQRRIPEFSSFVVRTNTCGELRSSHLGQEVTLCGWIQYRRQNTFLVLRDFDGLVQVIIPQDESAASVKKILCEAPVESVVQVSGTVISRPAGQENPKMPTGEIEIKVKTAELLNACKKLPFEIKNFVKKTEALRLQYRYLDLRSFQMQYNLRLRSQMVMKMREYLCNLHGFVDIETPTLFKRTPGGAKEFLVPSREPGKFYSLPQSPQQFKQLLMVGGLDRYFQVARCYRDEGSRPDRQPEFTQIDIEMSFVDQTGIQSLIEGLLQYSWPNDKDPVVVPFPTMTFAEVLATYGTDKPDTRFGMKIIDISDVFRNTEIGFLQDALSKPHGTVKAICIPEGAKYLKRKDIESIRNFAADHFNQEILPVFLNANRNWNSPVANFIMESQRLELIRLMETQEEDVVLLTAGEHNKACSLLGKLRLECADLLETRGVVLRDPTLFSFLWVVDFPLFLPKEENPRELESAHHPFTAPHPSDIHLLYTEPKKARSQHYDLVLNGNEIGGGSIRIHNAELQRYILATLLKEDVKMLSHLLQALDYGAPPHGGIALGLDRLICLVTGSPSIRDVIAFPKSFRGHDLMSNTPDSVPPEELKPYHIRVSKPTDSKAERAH
Sequence of UniProt Q7Z3B4 (Q7Z3B4 whole entry): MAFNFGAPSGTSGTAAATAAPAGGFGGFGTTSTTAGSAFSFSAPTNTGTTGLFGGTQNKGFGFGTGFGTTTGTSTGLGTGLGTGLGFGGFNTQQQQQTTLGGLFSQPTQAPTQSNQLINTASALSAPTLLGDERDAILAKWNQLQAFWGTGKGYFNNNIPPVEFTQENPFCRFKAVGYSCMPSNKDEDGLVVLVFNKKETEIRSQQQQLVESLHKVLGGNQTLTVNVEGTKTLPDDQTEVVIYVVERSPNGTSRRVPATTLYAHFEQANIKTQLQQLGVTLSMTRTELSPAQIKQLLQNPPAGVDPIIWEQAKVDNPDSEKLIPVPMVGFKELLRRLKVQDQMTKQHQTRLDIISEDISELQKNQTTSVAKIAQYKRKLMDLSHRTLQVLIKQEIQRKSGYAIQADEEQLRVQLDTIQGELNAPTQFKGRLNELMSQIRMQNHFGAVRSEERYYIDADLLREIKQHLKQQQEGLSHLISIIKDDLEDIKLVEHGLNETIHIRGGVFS
Sequence of UniProt Q8NCL4 (Q8NCL4 whole entry): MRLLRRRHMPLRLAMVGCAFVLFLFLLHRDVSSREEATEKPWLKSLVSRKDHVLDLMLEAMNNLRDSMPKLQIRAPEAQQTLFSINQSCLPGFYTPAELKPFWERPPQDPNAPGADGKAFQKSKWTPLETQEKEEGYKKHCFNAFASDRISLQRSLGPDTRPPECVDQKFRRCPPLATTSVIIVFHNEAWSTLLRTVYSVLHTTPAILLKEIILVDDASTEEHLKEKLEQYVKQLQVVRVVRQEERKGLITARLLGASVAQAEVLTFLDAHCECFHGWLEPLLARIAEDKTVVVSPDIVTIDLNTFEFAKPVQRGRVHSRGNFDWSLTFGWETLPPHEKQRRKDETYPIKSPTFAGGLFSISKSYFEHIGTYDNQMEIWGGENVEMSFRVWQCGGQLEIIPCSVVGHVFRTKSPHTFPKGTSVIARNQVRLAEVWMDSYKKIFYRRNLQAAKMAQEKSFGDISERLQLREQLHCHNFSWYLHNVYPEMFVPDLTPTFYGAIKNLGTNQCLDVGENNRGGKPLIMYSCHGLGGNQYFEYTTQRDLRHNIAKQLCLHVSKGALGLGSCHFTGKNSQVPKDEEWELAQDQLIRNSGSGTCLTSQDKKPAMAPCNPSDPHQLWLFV
Sequence of UniProt Q14181 (Q14181 whole entry): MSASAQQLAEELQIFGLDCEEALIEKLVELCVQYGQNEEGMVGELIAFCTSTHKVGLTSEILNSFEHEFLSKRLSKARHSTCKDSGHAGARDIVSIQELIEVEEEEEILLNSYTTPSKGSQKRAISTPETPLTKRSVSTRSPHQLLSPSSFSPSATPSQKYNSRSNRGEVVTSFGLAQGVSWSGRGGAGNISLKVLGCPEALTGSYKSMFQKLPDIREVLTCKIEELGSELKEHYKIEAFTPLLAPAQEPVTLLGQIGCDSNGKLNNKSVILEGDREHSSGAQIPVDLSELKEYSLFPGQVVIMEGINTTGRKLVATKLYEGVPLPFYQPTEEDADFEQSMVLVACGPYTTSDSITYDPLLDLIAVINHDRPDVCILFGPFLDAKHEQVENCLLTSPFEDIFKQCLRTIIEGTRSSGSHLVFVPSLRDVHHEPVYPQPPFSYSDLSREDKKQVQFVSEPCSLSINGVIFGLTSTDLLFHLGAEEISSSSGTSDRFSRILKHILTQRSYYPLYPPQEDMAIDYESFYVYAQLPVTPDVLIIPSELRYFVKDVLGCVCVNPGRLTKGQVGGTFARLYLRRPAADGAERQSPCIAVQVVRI
Sequence of UniProt Q14156 (Q14156 whole entry): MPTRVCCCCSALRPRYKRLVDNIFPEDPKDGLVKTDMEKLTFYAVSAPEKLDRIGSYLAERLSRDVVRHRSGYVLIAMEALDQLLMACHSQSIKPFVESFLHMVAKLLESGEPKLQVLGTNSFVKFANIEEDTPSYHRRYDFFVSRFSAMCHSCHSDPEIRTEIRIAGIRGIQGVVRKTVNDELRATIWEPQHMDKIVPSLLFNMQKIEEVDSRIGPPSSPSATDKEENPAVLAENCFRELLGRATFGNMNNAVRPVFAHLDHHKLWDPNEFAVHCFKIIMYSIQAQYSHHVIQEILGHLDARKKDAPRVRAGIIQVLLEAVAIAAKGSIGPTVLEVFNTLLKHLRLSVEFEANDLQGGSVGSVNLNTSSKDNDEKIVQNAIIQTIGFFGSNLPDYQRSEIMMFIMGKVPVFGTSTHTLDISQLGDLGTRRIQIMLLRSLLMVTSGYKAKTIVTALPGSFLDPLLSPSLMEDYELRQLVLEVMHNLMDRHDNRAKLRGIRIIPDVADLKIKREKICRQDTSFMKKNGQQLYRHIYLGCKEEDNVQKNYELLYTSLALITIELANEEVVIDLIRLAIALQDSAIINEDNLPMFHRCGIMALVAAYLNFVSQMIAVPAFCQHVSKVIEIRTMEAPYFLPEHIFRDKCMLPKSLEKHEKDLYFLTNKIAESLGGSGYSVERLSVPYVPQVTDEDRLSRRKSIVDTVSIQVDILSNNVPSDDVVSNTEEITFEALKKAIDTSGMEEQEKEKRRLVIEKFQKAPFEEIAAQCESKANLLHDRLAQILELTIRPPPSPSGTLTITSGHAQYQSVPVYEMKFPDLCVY
Sequence of UniProt Q86YS7 (Q86YS7 whole entry): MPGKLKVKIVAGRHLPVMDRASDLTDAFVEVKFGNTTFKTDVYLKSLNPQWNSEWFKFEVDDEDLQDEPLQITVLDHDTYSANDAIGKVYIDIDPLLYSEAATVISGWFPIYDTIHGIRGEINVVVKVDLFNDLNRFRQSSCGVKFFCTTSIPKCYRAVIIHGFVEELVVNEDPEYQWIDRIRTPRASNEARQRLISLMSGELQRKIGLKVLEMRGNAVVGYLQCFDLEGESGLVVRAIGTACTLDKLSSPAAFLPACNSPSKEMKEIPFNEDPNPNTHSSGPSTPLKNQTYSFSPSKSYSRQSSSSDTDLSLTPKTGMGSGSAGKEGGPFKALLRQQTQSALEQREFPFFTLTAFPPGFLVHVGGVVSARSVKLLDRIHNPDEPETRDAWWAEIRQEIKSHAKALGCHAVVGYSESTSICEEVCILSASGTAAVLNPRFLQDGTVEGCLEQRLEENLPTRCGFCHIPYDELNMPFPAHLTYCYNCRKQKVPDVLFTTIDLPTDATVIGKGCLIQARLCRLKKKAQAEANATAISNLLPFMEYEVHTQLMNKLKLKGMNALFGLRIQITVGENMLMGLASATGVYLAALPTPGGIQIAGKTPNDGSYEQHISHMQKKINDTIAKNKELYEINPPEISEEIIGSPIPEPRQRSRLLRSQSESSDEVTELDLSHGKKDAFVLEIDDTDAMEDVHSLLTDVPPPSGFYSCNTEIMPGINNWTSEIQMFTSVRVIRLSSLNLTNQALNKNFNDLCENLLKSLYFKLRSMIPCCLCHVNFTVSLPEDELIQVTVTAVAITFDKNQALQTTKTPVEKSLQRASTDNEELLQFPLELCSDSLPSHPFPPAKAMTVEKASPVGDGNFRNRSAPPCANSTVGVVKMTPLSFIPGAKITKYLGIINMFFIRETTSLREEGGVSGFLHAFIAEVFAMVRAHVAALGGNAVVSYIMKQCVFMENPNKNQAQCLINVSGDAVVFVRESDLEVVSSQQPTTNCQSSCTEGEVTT
Sequence of UniProt Q15084 (Q15084 whole entry): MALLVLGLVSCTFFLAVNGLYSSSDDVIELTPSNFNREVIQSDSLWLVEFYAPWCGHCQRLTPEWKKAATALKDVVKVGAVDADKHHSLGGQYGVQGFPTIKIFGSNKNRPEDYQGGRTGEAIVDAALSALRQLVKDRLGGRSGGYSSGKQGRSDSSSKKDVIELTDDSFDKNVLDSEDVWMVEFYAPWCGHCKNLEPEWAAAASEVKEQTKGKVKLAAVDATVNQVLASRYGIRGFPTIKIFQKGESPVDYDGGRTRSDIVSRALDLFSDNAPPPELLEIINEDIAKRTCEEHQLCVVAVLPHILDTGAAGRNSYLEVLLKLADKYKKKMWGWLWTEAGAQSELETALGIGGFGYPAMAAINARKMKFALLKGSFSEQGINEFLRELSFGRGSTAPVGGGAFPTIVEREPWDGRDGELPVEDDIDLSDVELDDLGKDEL
Sequence of UniProt Q8N0X4 (Q8N0X4 whole entry): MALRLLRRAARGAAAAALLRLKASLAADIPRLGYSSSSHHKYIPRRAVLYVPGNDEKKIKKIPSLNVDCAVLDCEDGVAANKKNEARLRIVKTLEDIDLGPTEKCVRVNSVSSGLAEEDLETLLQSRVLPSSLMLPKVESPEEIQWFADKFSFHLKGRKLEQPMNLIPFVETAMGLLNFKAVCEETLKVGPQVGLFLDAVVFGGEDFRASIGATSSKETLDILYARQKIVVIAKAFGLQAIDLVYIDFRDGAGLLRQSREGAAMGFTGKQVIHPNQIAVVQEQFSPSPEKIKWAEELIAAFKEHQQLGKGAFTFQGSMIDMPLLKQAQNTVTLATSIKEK

Regarding UniProt Q14156|Q14156-2, the NP40-soluble protein abundance is 0.9764 ± 0.0041 (concentration: 1mM); 0.961 ± 0.041 (concentration: 2mM); 0.9737 ± 0.0064 (concentration: 4mM); 0.952 ± 0.023 (concentration: 6mM); 0.973 ± 0.015 (concentration: 8mM); 0.953 ± 0.018 (concentration: 10mM).

As to UniProt Q15390|H0YBZ4|Q15390-2, the NP40-soluble protein abundance came to 1.008 ± 0.0075 (concentration: 1mM); 1.05 ± 0.071 (concentration: 2mM); 1.01 ± 0.02 (concentration: 4mM); 1 ± 0.011 (concentration: 6mM); 0.9719 ± 0.0073 (concentration: 8mM); 0.989 ± 0.021 (concentration: 10mM).

Turning to FIG4 (UniProt Q92562), the NP40-soluble protein abundance runs as follows: (concentration: 1mM) 1 ± 0.022; (concentration: 2mM) 1.04 ± 0.024; (concentration: 4mM) 1.06 ± 0.04; (concentration: 6mM) 1.02 ± 0.024; (concentration: 8mM) 0.9942 ± 0.0076; (concentration: 10mM) 0.9926 ± 0.0034.

In the case of UniProt Q5T011|Q5T011-5, the NP40-soluble protein abundance by setting is: (concentration: 1mM) 0.882 ± 0.14; (concentration: 2mM) 0.91 ± 0.071; (concentration: 4mM) 0.912 ± 0.076; (concentration: 6mM) 0.864 ± 0.16; (concentration: 8mM) 0.809 ± 0.045; (concentration: 10mM) 0.803 ± 0.056.

On to EPM2AIP1 (UniProt Q7L775), for which the NP40-soluble protein abundance stood at 0.961 ± 0.015 (concentration: 1mM); 0.94 ± 0.032 (concentration: 2mM); 0.96 ± 0.025 (concentration: 4mM); 0.947 ± 0.028 (concentration: 6mM); 0.9617 ± 0.0055 (concentration: 8mM); 0.958 ± 0.041 (concentration: 10mM).

As for “UniProt Q6RI45|Q6RI45-2|Q6RI45-3|Q6RI45-4|Q6RI45-5”, the NP40-soluble protein abundance is 0.999 ± 0.016 (concentration: 1mM); 0.9969 ± 0.0018 (concentration: 2mM); 0.986 ± 0.016 (concentration: 4mM); 0.9818 ± 0.0045 (concentration: 6mM); 1 ± 0.043 (concentration: 8mM); 1 ± 0.022 (concentration: 10mM).

In the case of UniProt Q92614|Q92614-2|Q92614-4, the NP40-soluble protein abundance worked out at 1.02 ± 0.025 (concentration: 1mM); 1.05 ± 0.026 (concentration: 2mM); 1.01 ± 0.014 (concentration: 4mM); 0.984 ± 0.045 (concentration: 6mM); 0.955 ± 0.026 (concentration: 8mM); 0.971 ± 0.042 (concentration: 10mM).

Turning to EIF4EBP1 (UniProt Q13541), the NP40-soluble protein abundance was determined as 0.949 ± 0.016 (concentration: 1mM); 1.032 ± 0.008 (concentration: 2mM); 0.998 ± 0.1 (concentration: 4mM); 0.9563 ± 0.0018 (concentration: 6mM); 0.961 ± 0.059 (concentration: 8mM); 0.96 ± 0.047 (concentration: 10mM).

As for “UniProt Q6IAA8|F5GX19|F5H3Y3|F5H479|H0YFI1”, the NP40-soluble protein abundance reads like this: (concentration: 1mM) 1.02 ± 0.025; (concentration: 2mM) 1.04 ± 0.028; (concentration: 4mM) 1.04 ± 0.047; (concentration: 6mM) 0.992 ± 0.051; (concentration: 8mM) 0.975 ± 0.017; (concentration: 10mM) 0.966 ± 0.035.

In the case of CLYBL (UniProt Q8N0X4), the NP40-soluble protein abundance reads like this: (concentration: 1mM) 1.01 ± 0.016; (concentration: 2mM) 0.978 ± 0.013; (concentration: 4mM) 1 ± 0.02; (concentration: 6mM) 0.982 ± 0.043; (concentration: 8mM) 0.9692 ± 0.0037; (concentration: 10mM) 0.9819 ± 0.0062.

UniProt Q8TEX9|Q8TEX9-2: the NP40-soluble protein abundance by setting is: (concentration: 1mM) 1.01 ± 0.026; (concentration: 2mM) 0.974 ± 0.059; (concentration: 4mM) 0.99 ± 0.017; (concentration: 6mM) 0.9956 ± 0.0059; (concentration: 8mM) 1.007 ± 0.0054; (concentration: 10mM) 0.981 ± 0.025.

With PRPF4B (UniProt Q13523), the NP40-soluble protein abundance (concentration: 1mM) was found to be 1.02 ± 0.02; the NP40-soluble protein abundance (concentration: 2mM) came to 1.01 ± 0.048; the NP40-soluble protein abundance (concentration: 4mM) was found to be 1.1 ± 0.037; the NP40-soluble protein abundance (concentration: 6mM) was 1.2 ± 0.032; the NP40-soluble protein abundance (concentration: 8mM) was 1.26 ± 0.042; the NP40-soluble protein abundance (concentration: 10mM) is 1.34 ± 0.067.

As for DARS2 (UniProt Q6PI48), the NP40-soluble protein abundance stood at 0.939 ± 0.049 (concentration: 1mM); 0.861 ± 0.12 (concentration: 2mM); 0.924 ± 0.016 (concentration: 4mM); 0.918 ± 0.036 (concentration: 6mM); 0.942 ± 0.021 (concentration: 8mM); 0.89 ± 0.012 (concentration: 10mM).

UniProt Q8WUQ7|Q8WUQ7-2: the NP40-soluble protein abundance amounted to 1.05 ± 0.027 (concentration: 1mM); 1.05 ± 0.027 (concentration: 2mM); 1.09 ± 0.03 (concentration: 4mM); 1.06 ± 0.023 (concentration: 6mM); 1.06 ± 0.031 (concentration: 8mM); 1.11 ± 0.063 (concentration: 10mM).

For UniProt Q7Z3B4|Q7Z3B4-3, the NP40-soluble protein abundance (concentration: 1mM) stood at 0.969 ± 0.054; the NP40-soluble protein abundance (concentration: 2mM) is 0.9436 ± 0.0042; the NP40-soluble protein abundance (concentration: 4mM) was 1 ± 0.064; the NP40-soluble protein abundance (concentration: 6mM) came to 1.07 ± 0.067; the NP40-soluble protein abundance (concentration: 8mM) turned out to be 1.13 ± 0.078; the NP40-soluble protein abundance (concentration: 10mM) is 1.09 ± 0.11.

Regarding ANKRD13A (UniProt Q8IZ07), the NP40-soluble protein abundance (concentration: 1mM) stood at 0.985 ± 0.017; the NP40-soluble protein abundance (concentration: 2mM) was 0.981 ± 0.013; the NP40-soluble protein abundance (concentration: 4mM) amounted to 1.04 ± 0.029; the NP40-soluble protein abundance (concentration: 6mM) is 1.06 ± 0.061; the NP40-soluble protein abundance (concentration: 8mM) was 1.04 ± 0.03; the NP40-soluble protein abundance (concentration: 10mM) came to 1.08 ± 0.047.

With DNTTIP2 (UniProt Q5QJE6), the NP40-soluble protein abundance runs as follows: (concentration: 1mM) 1.1 ± 0.036; (concentration: 2mM) 1.2 ± 0.022; (concentration: 4mM) 1.27 ± 0.06; (concentration: 6mM) 1.34 ± 0.083; (concentration: 8mM) 1.4 ± 0.12; (concentration: 10mM) 1.53 ± 0.16.

In the case of UniProt Q5RI15|Q5RI15-2, the NP40-soluble protein abundance (concentration: 1mM) was determined as 1.12 ± 0.073; the NP40-soluble protein abundance (concentration: 2mM) came out at 1.13 ± 0.1; the NP40-soluble protein abundance (concentration: 4mM) was found to be 1.05 ± 0.034; the NP40-soluble protein abundance (concentration: 6mM) stood at 1.1 ± 0.044; the NP40-soluble protein abundance (concentration: 8mM) stood at 1.05 ± 0.049; the NP40-soluble protein abundance (concentration: 10mM) amounted to 1.11 ± 0.04.

For “UniProt Q5M775|Q5M775-2|Q5M775-3|Q5M775-4|Q5M775-5”, the NP40-soluble protein abundance is, setting by setting: (concentration: 1mM) 0.945 ± 0.062; (concentration: 2mM) 0.89 ± 0.032; (concentration: 4mM) 0.95 ± 0.05; (concentration: 6mM) 1.04 ± 0.032; (concentration: 8mM) 1.01 ± 0.031; (concentration: 10mM) 0.992 ± 0.059.

Take UniProt Q15599|Q15599-2: the NP40-soluble protein abundance was found to be 1.01 ± 0.046 (concentration: 1mM); 1.05 ± 0.042 (concentration: 2mM); 1.04 ± 0.035 (concentration: 4mM); 1.05 ± 0.038 (concentration: 6mM); 1.04 ± 0.038 (concentration: 8mM); 1.03 ± 0.045 (concentration: 10mM).

As to POLA2 (UniProt Q14181), the NP40-soluble protein abundance runs as follows: (concentration: 1mM) 0.994 ± 0.014; (concentration: 2mM) 0.974 ± 0.028; (concentration: 4mM) 1 ± 0.044; (concentration: 6mM) 1.04 ± 0.03; (concentration: 8mM) 1.02 ± 0.021; (concentration: 10mM) 1.03 ± 0.025.

With UniProt Q6P6C2|Q6P6C2-1, the NP40-soluble protein abundance by setting is: (concentration: 1mM) 1.15 ± 0.065; (concentration: 2mM) 1.17 ± 0.036; (concentration: 4mM) 1.22 ± 0.07; (concentration: 6mM) 1.24 ± 0.13; (concentration: 8mM) 1.3 ± 0.13; (concentration: 10mM) 1.33 ± 0.11.

UniProt Q86YS7: the NP40-soluble protein abundance reads like this: (concentration: 1mM) 0.973 ± 0.015; (concentration: 2mM) 0.97 ± 0.016; (concentration: 4mM) 0.982 ± 0.017; (concentration: 6mM) 0.942 ± 0.012; (concentration: 8mM) 0.919 ± 0.015; (concentration: 10mM) 0.948 ± 0.018.

Turning to GALNT6 (UniProt Q8NCL4), the NP40-soluble protein abundance reads like this: (concentration: 1mM) 1.005 ± 0.0084; (concentration: 2mM) 0.9987 ± 0.0047; (concentration: 4mM) 0.967 ± 0.011; (concentration: 6mM) 1 ± 0.024; (concentration: 8mM) 0.9866 ± 0.0025; (concentration: 10mM) 1 ± 0.015.

Consider “UniProt Q15084|Q15084-2|Q15084-3|Q15084-4|Q15084-5”, for which the NP40-soluble protein abundance is, setting by setting: (concentration: 1mM) 0.949 ± 0.019; (concentration: 2mM) 0.989 ± 0.021; (concentration: 4mM) 0.9386 ± 0.0066; (concentration: 6mM) 0.951 ± 0.032; (concentration: 8mM) 0.92 ± 0.022; (concentration: 10mM) 0.94 ± 0.047.

The values are drawn from the supplement of paper PMC6411743.
